Screens (PubChem)
Platelet DG rel: inhibitors of platelet dense granule secretion, primary screen, cell-based, MLPCN, human platelets | 0.22% of 300,000 active | human platelet-rich plasma, SFLLRN dense granule ATP release, luminescence | inhibition, %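 (compounds screened at 7.5 µM in platelet-rich plasma)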;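 active = mean replicate score, as percent of positive control, at or above 50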
STAT3 inh: IL-6 driven STAT3 reporter inhibitors, primary screen, U3A cells, luciferase, luminescence, MLSCN library | IL-6 STAT3-luciferase reporter; host cell line lacks STAT1 | inhibition, % at 5.5 µM | 0.89% of 190,000 active;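 active = inhibition above the mean inhibition across all screened compounds plus 3 SD, cut at about 44% in these data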;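 note: 0% = DMSO only wells and 100% = 100 µM nifuroxazide control wells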
TRAIL sens C8: viability loss with TRAIL in NB7+C8 cells, primary screen, TRAIL sensitizer project, cell-based, ATPlite luminescence | inhibition (viability loss, TRAIL sensitization), % at 10 µM | 1% of 360,000 active | AID 624354, 2012;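 active = compounds causing at least 50% loss of cell viability in the single-dose screen, relative to plate controls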
STAT1 inh: STAT1 signaling inhibitors, primary screen, cell-based, HTS, luciferase reporter. NIH 3T3 STAT1-luciferase reporter, IFN-gamma, luminescence. inhibition, % at 5.5 µM. 0.35% of 200,000 active. AID 920, 2007;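 active = inhibition above a set limit, the mean inhibition across all tested compounds plus 3 SD, cut at about 34% in these data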;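 note: 0% = IFN-gamma with DMSO and 100% = IFN-gamma with 300 µM nifuroxazide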
PPC-1+TRAIL kill: compounds killing PPC-1 cancer cells with TRAIL present, primary screen, TRAIL potentiator project, ATPLite luminescence, uHTS | PPC-1 cells + TRAIL, ATPLite viability luminescence | cell killing (% activity), % at 4 µM or 5 µM | 0.41% of 220,000 active;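 active = cell killing above 50% in the first pass at 4 µM, then a duplicate retest at 5 µM averaging 50% or more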;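 note: plate controls were cells with TRAIL plus DMSO for no effect and medium-only wells lacking cells for full effect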
* hit, by the source's call; . = no result shown; ! = repeats disagree. Sampled rows, rich in hits. Any-hit rate of the full collection: about 1.6%.

SMILES | Platelet DG rel | STAT3 inh | TRAIL sens C8 | STAT1 inh | PPC-1+TRAIL kill
C[C@H]1CN([C@@H](C)CO)C(=O)CCCn2cc(nn2)CO[C@@H]1CN(C)C(=O)Nc1ccc(N2CCN(C)CC2)cc1 | . | . | 13.9 | . | .
Cc1cccc2sc(N(CCCN(C)C)C(=O)c3ccc(S(=O)(=O)N4CCc5ccccc5C4)cc3)nc12 | 21.9 | . | 43.6 | . | .
COc1cccc(/C=C2\CCc3ccccc3C2=O)c1 | 48.7 | . | 82.4* | . | -6.3
O=C(Cc1ccccc1)Nc1cccc([N+](=O)[O-])c1 | 4.5 | 12.1 | -2.3 | 3.1 | 8.1
Cc1ccccc1CNC(=O)c1ccc2nc([C@@H]3O[C@H](CO)[C@H](O)[C@H](O)[C@H]3O)[nH]c2c1 | . | . | -3.1 | . | .
Cc1cc(C(=O)CSc2nc3ccccc3c(=O)n2C)c(C)n1CC1CCCO1 (centres undefined) | 2.2 | 81.5* | . | 38.2* | 21.3
CCOC(=O)N1CCN(S(=O)(=O)N2CCCC(C(=O)NCc3ccccc3OCC)C2)CC1 (centres undefined) | . | . | 8.2 | . | .
CCc1ccc(Nc2ncnc3nc[nH]c23)cc1 | 2.4 | . | 11.0 | . | 24.3
COCCN(C(=O)COC(=O)C1CCCCC1)c1c(N)n(Cc2ccccc2)c(=O)[nH]c1=O | . | . | 1.0 | . | .
O=C(Nc1nnc(-c2ccc(Br)cc2)o1)c1ccco1 | 3.2 | . | 53.7* | . | .
COc1ccc(Cc2nnc(N/N=C/c3ccc(O)cc3)[nH]c2=O)cc1OC | -1.2 | 0.1 | 61.2* | 1.2 | 28.1
COc1ccc2nc(C)cc(N/N=C/c3cccc(OC)c3O)c2c1 | -23.3 | . | 51.5* | . | .
O=C(Nc1cccc(-n2cnnn2)c1)c1ccncc1 | 6.5 | . | 17.9 | . | .
CCCCCCCC(=O)OCC(O)CO (centres undefined) | 1.3 | 2.8 | -0.9 | -3.8 | 14.9
COc1ccc(/C(N)=N/OC(=O)c2ccc(OC)c([N+](=O)[O-])c2)cc1OC | 0.6 | 25.9 | 64.2* | 1.2 | 2.8
NS(=O)(=O)c1ccc(N=Nc2c(-c3ccccc3)[nH]n(-c3nc(-c4ccccc4)cs3)c2=O)cc1 | -8.8 | 21.0 | 54.5* | 3.1 | 15.3
COC(=O)C1=C(C)N(Cc2ccccc2)C(=NCCc2c[nH]c3ccccc23)N[C@H]1c1cccc(C(F)(F)F)c1 | . | . | 51.6* | . | .
CCN1/C(=C/C=C/c2oc3ccc(-c4ccccc4)cc3[n+]2CC)Oc2ccc(-c3ccccc3)cc21 | 3.8 | 54.1* | 79.3* | 60.2* | 57.0*
CC(C)(C)c1ccc(C(=O)N/C(N)=N/c2nc3ccccc3o2)cc1 | 6.3 | 9.0 | 5.6 | -3.6 | 5.7
Cc1cccc(/C(N)=N/OC(=O)c2cccc3ccccc23)c1 | 2.8 | . | 92.4* | . | .
CC1C(=O)Nc2ccccc2N1C(=O)c1ccc(F)cc1 (centres undefined) | -6.6 | . | -28.1 | . | .
COc1ccc(NC(=O)c2cccc(NC(=O)c3ccccc3)c2)cc1 | -3.8 | . | -0.9 | . | .
CCOC(=O)c1ccc(NC(=O)c2ncn3c2C(=O)N[C@H](C)C3)cc1 | . | . | -12.7 | . | .
CCOC(=O)Cc1ccc(NC(=O)c2ccc(C(C)(C)C)cc2)cc1 | -3.9 | 96.5* | 31.8 | 38.4* | 47.6
COc1ccc(/C=C2\CCc3ccccc3C2=O)cc1OC | 6.8 | 3.9 | 8.3 | 7.0 | 4.0
SMILES | Platelet DG rel | STAT3 inh | TRAIL sens C8 | STAT1 inh | PPC-1+TRAIL kill
Cc1cc2[nH]c3c4ccccc4nc(C)c3c2cc1C | . | . | 82.7* | . | .
CC1CCCN(C2(O)C(=O)Nc3ccc([N+](=O)[O-])cc32)C1 (centres undefined) | -0.4 | . | -5.7 | . | .
N#Cc1cccnc1N1CCN(C(=O)c2cccc3c2C(=O)c2ccc(Cl)cc2S3(=O)=O)CC1 | . | . | 77.6* | . | .
O=C1CN(c2nc(-c3cccnc3)nc3sc4c(c23)CCCC4)CCN1 | 3.0 | 5.6 | 19.4 | -8.6 | 14.1
c1csc(-c2ccnc3ncnn23)c1 | -6.3 | 23.7 | 19.2 | 6.5 | 5.3
O=C(C=C=Nc1ccccc1)C(=O)N=C=Cc1ccccc1 | 52.9* | . | 4.1 | . | -2.1
O=C1C(C=Nc2ccccc2)=C(O)c2ccccc21 | 34.5 | 38.6 | 49.9* | -59.8 | 29.0
CCOc1ccc(OCc2ccc(C(=O)NCc3cccnc3)o2)cc1 | 69.7* | 2.8 | -5.1 | -4.8 | 5.1
CCC/C=N/NC(=O)c1cc(-c2ccccc2)nc2ccccc12 | 22.5 | -1.5 | -0.5 | -5.9 | 8.5
Cc1ccc(-c2cc(C(=O)NCc3ccco3)c3ccccc3n2)o1 | 56.1* | 8.7 | 11.5 | 3.7 | 9.1
C=CCn1c(-c2ccc(OC)cc2)nc2ccccc21 | 0.4 | -2.6 | 10.8 | -7.3 | 18.2
Cc1ccc(/C(N)=N/OC(=O)c2ccc(C)cc2Cl)cc1 | 4.7 | 41.2 | 70.5* | -72.4 | 62.1*
